Experimental findings from PubChem BioAssay (NCATS) are described below.

Results filed as inconclusive are left out. Unmarked numbers belong to inactive results. Active and inactive are the calls of the source. Calls come from the whole dose curve.
% is set by controls: 0 for no effect and ±100 for the full control effect; potency is the fitted concentration of half-maximal effect.

The assay in a line: Confirmatory qHTS to identify inhibitors of SARS-CoV-2 cell entry (AID 1645844). Note: nearly all actives have a fitted effect of over 45% in size. The following applies: SARS-CoV-2 pseudotyped particle cell entry, luciferase; series mostly up to 57.2 µM; activity, negative = inhibition: at the top concentration. From the text:
Assay Provider: Wei Zheng, Ph.D.
National Center for Advancing Translational Sciences, National Institute of Health, Rockville, MD.
SARS-CoV-2 spike protein, within the viral envelope, mediates viral attachment and infection of host cells. The SARS-CoV-2 spike protein specifically binds to the host receptor ACE2 (Angiotensin-converting enzyme 2). This interaction promotes endocytosis of the viral particle, additional events lead to viral-host cell membrane fusion and release of the viral contents, allowing viral replication.
While SARS-CoV-2 requires BSL-3 facilities for live virus work, pseudotyped partices (PP) that incorporate SARS-CoV-2 spike proteins without replication elements could facilitate studies on viral entry mechanisms in a BSL-2 setting. This PP cell entry assay could also enable screening of small molecule compound libraries in BSL-2 setting to identify inhibitors of SARS-CoV-2 cell entry.
SEQUENCE No. (e.g., 1, 2, 3, etc.); […] (e.g., Cells, Incubation, Reagent, etc.); VALUE and DESCRIPTION.
1. Cells. Seed 1500 HEK293-ACE2 cells (Expi293F with stable expression of human ACE2) in 2 uL/well media (DMEM, 10% FBS, 1x L-glutamine, 1x Pen/Strep, 1 ug/ml puromycin) in white 1536-well assay plates (Greiner #782073).
2. Incubation. Incubate at 37C with 5% CO2 overnight (~16 h).
3. Compounds. Dispense 23 nL/well compounds in DMSO via pin transfer.
4. Incubation. Incubate for 1 hr at 37C 5% CO2.
5. Reagent. Dispense 2 uL/well of SARS-CoV-2-S pseudotyped particles (PP). [a] PPs are produced with murine leukemia virus pseudotyping). [b] SARS-CoV-2-S is Wuhan-Hu-1 sequence (BEI #NR-52420) with C-terminal 19 amino acid truncation.
6. Centrifugation. […]
7. Incubation. Incubate at for 48 hr at 37C 5% CO2
8. Centrifugation. Remove supernatant with gentle centrifugation using a Blue Washer (BlueCat Bio).
9. Reagent. Dispense 4 uL/well of Bright-Glo Luciferase detection reagent (Promega #E2620).
10. Incubation. Incubate for 5 min at room temperature.
11. Detection. Read luminescence signal (Viewlux plate reader, PerkinElmer). Data was normalized with wells containing SARS-CoV-2-S PP as 100%, and wells containing bald PP (no fusion protein) as 0%.
Background: In qHTS, concentration-response curves come from the screen itself.
Consider `NC(=O)c1cccc2cn(-c3ccc([C@@H]4CCCNC4)cc3)nc12`, for which the Potency was 4290 nM (active).
In the case of `N#Cc1c(NC(=O)c2cccc3ccccc23)sc2c1CCCC2`, the Potency is 1080 nM (active).
In the case of `COc1cc([C@@H]2c3cc4c(cc3[C@@H](O[C@@H]3O[C@@H]5CO[C@@H](C)O[C@@H]5[C@H](O)[C@@H]3O)[C@H]3COC(=O)[C@H]23)OCO4)cc(OC)c1O`, the Potency was 541 nM (active).
Regarding `N[C@@H](Cc1ccc(O)c(O)c1)C(=O)O`, the Potency is 3830 nM (active).
Regarding `CC(C)c1cnn2c(NCc3ccccc3)cc(N[C@@H](CO)[C@H](O)CO)nc12`, the Potency is 607 nM (active).
For the molecule `CCOC(=O)[C@H]1O[C@@H]1C(=O)N[C@@H](CC(C)C)C(=O)NCCC(C)C`, the Potency is 68.1 nM (active).
For the molecule `Cc1c(CN2CCN(S(C)(=O)=O)CC2)sc2c(N3CCOCC3)nc(-c3cnc(N)nc3)nc12`, the Potency was 215 nM (active).
On the same count and under the same terms, as for `NCC(=O)Nc1ccc(-n2nc(C(F)(F)F)cc2-c2ccc3c(ccc4ccccc43)c2)cc1`, the figure is 15200 nM (active).
As for `CCN(CC)CCOCCOC(=O)C(CC)(CC)c1ccccc1`, the “activity, negative = inhibition” value was -37.1%.
On to `C[C@@]1(C(=O)Nc2ccc(F)nc2)CCCN1c1nc(Nc2cc(C3CC3)[nH]n2)c2cccn2n1`, for which the Potency is 171 nM (active).
The same measure, in the same setting: under `COC(=O)Nc1ccc(-c2nc(N3CCOCC3)c3cnn(C4CCN(Cc5cccnc5)CC4)c3n2)cc1` stands 5410 nM (active).
Regarding `CO[C@H]1C(=O)[C@]2(C)[C@@H](OC)C[C@H]3OC[C@@]3(OC(C)=O)[C@H]2[C@H](OC(=O)c2ccccc2)[C@]2(O)C[C@H](OC(=O)[C@H](O)[C@@H](NC(=O)OC(C)(C)C)c3ccccc3)C(C)=C1C2(C)C`, the Potency was 48.2 nM (active).
Consider `Cc1c(-c2ccc(O)cc2)n(Cc2ccc(OCCN3CCCCCC3)cc2)c2ccc(O)cc12`, for which the Potency was 15200 nM (active).
On to `C/C(=C\c1csc(C)n1)[C@@H]1C[C@@H]2O[C@@H]2CCC[C@H](C)[C@H](O)[C@@H](C)C(=O)C(C)(C)[C@@H](O)CC(=O)O1`, for which the Potency was 121 nM (active).
For `COCCOC(=O)C1=C(C)NC2=C(C(=O)CC(c3ccccc3OC)C2)C1c1cccc(O)c1` (stereo not given), the “activity, negative = inhibition” value is -18.4%.
`Nc1nc(=O)n([C@H]2C[C@H](O)[C@@H](CO)O2)cc1F`: the Potency is 10.8 nM (active).
As to `O=C(NCCCCN1CCOCC1)c1cc2ccccc2o1`, the “activity, negative = inhibition” value is -26.1%.
For the molecule `CCN(CCO)CCCOc1ccc2c(Nc3cc(CC(=O)Nc4cccc(F)c4)[nH]n3)ncnc2c1`, the Potency was 681 nM (active).
`Nc1ccc(C(=O)Nc2cccc(-c3nc(N4CCOCC4)c4oc5ncccc5c4n3)c2)cn1`: the Potency was 192 nM (active).
Regarding `COc1cc(C)c(Sc2cnc(NC(=O)c3ccc(CNC(C)C(C)C)cc3)s2)cc1C(=O)N1CCN(C(C)=O)CC1` (stereo not given), the Potency was 9610 nM (active).
For `COC(=O)[C@H]1[C@H]2C[C@@H]3c4[nH]c5ccccc5c4CCN3C[C@H]2C[C@@H](OC(=O)c2cc(OC)c(OC)c(OC)c2)[C@@H]1OC`, the “activity, negative = inhibition” value was -16.9%.
With `Cc1ccc2nc(NCCN)c3ncc(C)n3c2c1`, the Potency is 19200 nM (active).
Consider `CCC(c1ccc(O)cc1)C(CC)c1ccc(O)cc1` (stereo not given), for which the Potency is 27100 nM (active).
Consider `C[C@H]1CCC/C=C/C2C[C@H](O)C[C@H]2[C@H](O)/C=C/C(=O)O1` (stereo not given in full), for which the Potency was 857 nM (active).
For `CC(=O)O[C@H]1C(=O)[C@@]2(C)C([C@H](OC(=O)c3ccccc3)[C@]3(O)C[C@H](OC(=O)[C@H](O)[C@@H](NC(=O)c4ccccc4)c4ccccc4)C(C)=C1C3(C)C)[C@]1(OC(C)=O)CO[C@@H]1C[C@@H]2O` (stereo not given in full), the Potency was 42.9 nM (active).
For the molecule `CN1c2ccccc2C(=O)N2CCc3c([nH]c4ccccc34)C21` (stereo not given), the Potency is 6810 nM (active).
Consider `COc1ccc(/C=C/C(=O)Nc2ccccc2C(=O)O)cc1OC`, for which the Potency was 429 nM (active).
With `CCCCOc1c(C(=O)c2c(F)cc(C)cc2F)cnc2n[nH]cc12`, the Potency is 1520 nM (active).
As to `COc1ccc(Nc2cc(-c3cnc(N)nc3)nc(N3CCOCC3)n2)cn1`, the Potency is 341 nM (active).
Turning to `COc1cc([C@@H]2c3cc4c(cc3[C@H](O)[C@H]3COC(=O)[C@@H]23)OCO4)cc(OC)c1OC`, the Potency is 12100 nM (active).
Turning to `Cc1cccc(Nc2nc(-c3ccncc3)cs2)c1`, the Potency was 4290 nM (active).
With `O=C(O)c1ccc(Nc2ncc3c(n2)-c2ccc(Cl)cc2C(c2c(F)cccc2F)=NC3)cc1`, the Potency is 242 nM (active).
Regarding `CCCCC(C)(C)[C@H](O)C=C[C@H]1[C@H](O)CC(=O)[C@H]1CC=CCCCC(=O)O`, the Potency was 17100 nM (active).
On the same count and under the same terms, under `COc1cc2c(cc1Cc1cccc(Cl)c1F)c(=O)c(C(=O)O)cn2[C@H](CO)C(C)C` stands 60.7 nM (active); under `O=C(O)C1(Cc2cccc(Nc3nccs3)n2)CCC(Oc2cccc(Cl)c2F)CC1` (stereo not given), 10800 nM (active); under `CC(C)[C@H](CO)Nc1nc(Nc2cccc(Cl)c2)c2ncn(C(C)C)c2n1`, 8570 nM (active).
The same measure, in the same setting: as for `CN1C(=O)C[C@H](C(=O)N[C@@H](Cc2cnc[nH]2)C(=O)N2CCC[C@@H]2C(N)=O)NC1=O`, the figure is 19200 nM (active).
As to `CC[C@@](C)(Nc1ccnc(-c2c[nH]c3ncccc23)n1)C(=O)NCC(F)(F)F`, the “activity, negative = inhibition” value is 0%.
`O=C(Nc1ncc(-c2cc(C(F)F)nn2-c2c(Cl)cccc2Cl)s1)C1CC1`: the Potency is 541 nM (active).
With `CC[C@H](C)C(=O)O[C@H]1CCC=C2C=C[C@H](C)[C@H](CC[C@@H]3C[C@@H](O)CC(=O)O3)[C@H]21`, the “activity, negative = inhibition” value was -67.7%.
